# GPR151 activ: human GPR151 activation; activation, % at 11.2 µM; Q8TDV0; 650,000 compounds, 1% hits; PathHunter beta-arrestin GPR151 cells, luminescence; in the data active means activation above about 4.9%;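 further: 0% = median of compound wells and 100% = cells with positive control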
# Target sequence (Q8TDV0 whole entry, looked up): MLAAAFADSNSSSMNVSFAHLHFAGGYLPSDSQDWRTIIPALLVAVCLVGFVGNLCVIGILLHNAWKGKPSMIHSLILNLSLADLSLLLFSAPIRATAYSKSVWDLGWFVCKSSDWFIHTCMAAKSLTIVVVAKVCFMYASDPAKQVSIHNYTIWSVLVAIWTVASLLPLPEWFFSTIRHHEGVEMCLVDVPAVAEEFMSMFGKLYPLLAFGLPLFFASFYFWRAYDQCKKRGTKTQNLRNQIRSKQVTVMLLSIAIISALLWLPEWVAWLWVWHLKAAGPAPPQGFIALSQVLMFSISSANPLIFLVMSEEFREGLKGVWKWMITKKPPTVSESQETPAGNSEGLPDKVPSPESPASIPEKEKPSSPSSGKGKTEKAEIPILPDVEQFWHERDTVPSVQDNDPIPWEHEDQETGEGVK
# FBW7 activator: human FBW7 E3 ligase activation, primary screen; Q969H0; AlphaScreen FBW7–phospho-cyclin E peptide binding, activator screen; normalized activity (activation), % at 26.1 µM; 650,000 compounds, 0.13% hits; AID 1259310; in the data active means normalized activity above about 1.9%;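 further: purified mutant Fbw7 with reduced substrate affinity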
# MITF primary: human MITF inhibition, primary screen; AlphaScreen MITF homodimerization, bead proximity signal; inhibition, % at 2.6 µM; 650,000 compounds, 0.91% hits; AID 1259374; in the data active means inhibition above about 50%;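 further: 0% = vehicle wells with protein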
# TEAD-YAP inh: TEAD-YAP interaction inhibition; HEK-TIYL cells, TEAD-Gal4/YAP UAS-luciferase luminescence; inhibition, % at 9.12 µM; 640,000 compounds, 1.4% hits; in the data active means inhibition above about 32%;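 further: 0% = median of test compound wells and 100% = reference inhibitor wells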
# GPR151 confirm: confirmation of human GPR151 activators; GPR151 PathHunter beta-arrestin cells, luminescence, 90 min; % of EA-reagent control over plate median; 6,700 tested, under 10 active; shares compounds with GPR151 activ; activation, % at 11.2 µM;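 active means mean percent activation across replicates above the confirmation screen cutoff of 4.91%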
# GPR119 counter: GPR119 activation, counter-screen for GPR151 activators | shares compounds with GPR151 activ | GPR119 PathHunter beta-arrestin cells, luminescence, 90 min; 0 = compound-well median, 100 = enzyme-acceptor control | activation, % at 11.2 µM | 6,700 compounds, 0.3% hits;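 active means mean percent activation in the counterscreen above 29.09%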;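 further: counterscreen on off-target GPR119 to flag nonselective hits from the GPR151 activator screen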
# The depositor's hits bear a star; . = no result given. Shown are actives, neighbours in structure and some others; about 3.5% of the full set was active somewhere.
SMILES,GPR151 activ,FBW7 activator,MITF primary,TEAD-YAP inh,GPR151 confirm,GPR119 counter
c1ccc(CNc2nc(Nc3cccnc3)nc3c2ncn3-c2ccsc2)cc1,-0.1,-0.1,12.1,31.6,.,.
CCOc1ccc(C2Oc3c(cccc3OC)C=C2[N+](=O)[O-])cc1OCC (stereo not drawn),-0.5,0.0,10.8,21.1,.,.
COC(=O)c1ccccc1C(=O)N1CCCC(N(C)CCc2ccc(OC)c(OC)c2)C1 (stereo not drawn),-0.7,0.4,18.0,6.0,.,.
COc1ccc(C2(CC(=O)N3CC[C@@H](O)C3)CC(=O)N(CCC(C)C)C2=O)cc1 (stereo partly drawn),6.7*,0.8,2.4,7.8,0.1,2.5
CCS(=O)(=O)c1ccc2oc(=O)c(/C=C(\O)c3ccc(F)cc3)nc2c1,-1.9,-0.1,-0.7,-28.4,.,.
CCCNC(=O)c1sc(N)c(C(=O)OC)c1C,0.6,-0.1,-3.1,-10.5,.,.
COc1ccc(CNC(=O)N2CCCC(c3nnc(-c4ccccc4F)s3)C2)cc1 (stereo not drawn),-0.4,-0.1,12.4,-22.9,.,.
CC(=O)c1ccc(NC(=O)COc2ccccc2Cl)cc1,-0.4,0.0,-2.0,-44.3,.,.
O=C1CCCCC1Oc1cc(O)c2c(=O)cc(-c3ccccc3)oc2c1 (stereo not drawn),7.0*,0.0,4.9,-7.0,1.5,21.6
Brc1ccc(C2=CN3CCN=C3S2)cc1,-0.5,-0.3,17.2,-55.5,.,.
CC1CCN(C(=O)CSc2nc(=O)n(CCO)c3c2CCCC3)CC1,8.3*,0.0,7.7,-0.9,-0.1,-1.4
CC(=O)Nc1cccc(NC(C)=C(C#N)C#N)c1,5.2*,-0.1,-1.6,2.2,0.6,3.5
O=C(NC1CCCCC1)c1ccc(F)c(F)c1,5.8*,0.1,-10.5,8.0,0.1,-17.8
CN1CCN(CCCN2c3ccccc3Sc3ccc(S(=O)(=O)N(C)C)cc32)CC1,5.4*,-0.1,-5.4,.,-0.8,-7.4
COCCNC(=O)c1ccc(/C=C2\Oc3ccccc3N(C)C2=O)cc1,10.8*,0.5,-19.7,-5.5,-1.2,12.1
COc1cccc(C(=O)Nc2cc(-c3nc4ccccc4s3)ccc2C)c1,0.7,-0.1,0.0,3.9,.,.
CC(=O)Oc1ccc(/C=C/c2ccc3cccc(OC(C)=O)c3n2)cc1[N+](=O)[O-],-7.4,0.0,21.3,-6.5,.,.
Cc1ccc(-c2csc(NC(=O)c3ccc(S(=O)(=O)N4CCOCC4)cc3)n2)o1,-0.6,-0.3,0.6,28.0,.,.
COc1cccc(C(=O)Nc2ccc(O)c(C(=O)O)c2)c1,-6.1,0.0,16.1,12.4,.,.
O=C(C[n+]1cccc2ccccc21)c1ccc(Br)cc1,15.3*,-0.1,-5.1,-2.1,-0.2,-2.0
O=C(Cc1ccccc1)Nc1ccc(-c2nc3cccnc3s2)cc1,-0.1,0.0,8.5,-17.4,.,.
CCOc1ccc(-n2c(C)nnc2SCc2nc(-c3cccs3)no2)cc1,-0.9,-0.1,-7.4,0.0,.,.
Cc1ccc(C(NC(=O)COc2ccccc2)c2cc(Cl)c3cccnc3c2O)cc1 (stereo not drawn),-0.3,-0.1,12.2,18.8,.,.
Nc1ccc(C(=O)CC2(O)C(=O)N(Cc3ccccc3)c3ccccc32)cc1 (stereo not drawn),0.1,0.0,4.2,3.1,.,.
CCc1c(C)nc(NC2CCN(S(=O)(=O)c3ccc(OC)cc3)CC2)[nH]c1=O,0.1,0.1,-17.6,-6.0,.,.
SMILES,GPR151 activ,FBW7 activator,MITF primary,TEAD-YAP inh,GPR151 confirm,GPR119 counter
CN(CCCNC(=O)CCn1c(=O)c2cccn2c2cccnc21)C1CCCCC1,5.3*,0.2,-3.4,0.8,0.8,-5.5
COc1cccn2c(C(=O)Nc3ccc(Cl)cc3)c(C(F)(F)F)nc12,14.2*,-0.2,10.5,0.0,0.5,8.2
COc1cc(C)c(C)cc1S(=O)(=O)n1cnc2ccccc21,0.0,-0.1,8.8,2.8,.,.
O=C(Nc1cccc(-c2ccc(F)cc2)c1)C1CCCN(C(=O)c2cscn2)C1 (stereo not drawn),16.7*,0.0,8.6,7.0,0.5,-1.2
Cc1ccc(NC(=O)C(Sc2ccccc2)c2ccccc2)cc1[N+](=O)[O-] (stereo not drawn),8.4*,0.1,13.6,-2.0,0.4,-10.1
CCC(=O)Oc1cc2c(C(=O)OC(C)C)c(C)oc2cc1Br,8.2*,0.0,-5.9,-44.5,1.0,16.7
COc1ccc(C(=O)NC2CC2)cc1OC1CCN(C2CCC2)CC1,7.0*,0.0,6.5,-14.9,0.5,0.7
C=CCc1cccc(/C=C/C(=O)c2c(O)cc(C)oc2=O)c1O,5.9*,-0.1,-5.8,-4.6,-0.5,8.5
Cn1c(SCC(=O)Nc2cccc3ccccc23)nc2c(c1=O)SCC2,0.3,0.4,13.3,18.3,.,.
CCC1(C)CC(CC#N)(c2ccc(C)cc2)CCO1 (stereo not drawn),-1.0,-0.1,-0.4,13.2,.,.
CCc1ccc(OCCCC(=O)NCc2ccco2)cc1,6.6*,-0.1,2.3,-7.0,0.2,7.8
Cc1nc(-c2c(C(F)(F)F)oc3c(CN(C)C)c(O)ccc3c2=O)cs1,5.1*,-0.1,-2.0,10.1,-0.4,-5.4
Cc1ccc(S(=O)(=O)n2ccn(C(=O)c3ccccc3Br)c2=O)cc1,4.9*,-0.1,-3.0,-9.2,-0.9,-13.8
CCn1c(N)c(C(=O)N2CCCCC2)sc1=S,5.4*,-0.2,9.7,0.2,-0.4,0.0
CCOC(=O)c1c(/N=c2\oc3ccccc3cc2C(=O)Nc2ccc(OC)cc2)sc2c1CCCC2,2.0,0.2,2.5,-15.5,.,.
CS(=O)(=O)N(CC(=O)Nc1cccc(Cl)c1Cl)c1cccc(F)c1,5.3*,-0.1,-1.3,-13.2,0.2,1.8
Clc1ccc(Cn2ncc3c(NCCN4CCOCC4)ncnc32)cc1,6.7*,0.1,11.1,-3.6,-0.1,1.9
CCOC(=O)c1c(C)n(C)c2ccc(OCC(O)CN(CC)CC)cc12 (stereo not drawn),3.5,0.1,-2.6,4.2,.,.
C/C(CC(=O)Nc1ccc(C)cc1)=N\NC(=O)c1cccc(I)c1,0.3,0.1,-6.9,1.5,.,.
COc1cc(CN2CCN(S(=O)(=O)c3ccc(NC(C)=O)cc3)CC2)ccc1OCc1ccccc1,2.2,0.2,40.1,30.5,.,.
CN1CCN(CCCNC(=O)CCCNC(=O)Cn2cnc3sc4c(c3c2=O)CCCC4)CC1,6.0*,0.1,13.7,-4.5,-0.3,-0.3
COCCCNC(=S)N1CCCC(c2nc3ccc(C)cc3[nH]2)C1 (stereo not drawn),5.2*,-0.1,-10.3,-22.2,-0.2,-2.2
COc1ccc(CN2CCN(C(=O)c3ccccc3F)CC2)cc1OCc1ccccc1,1.9,0.2,43.0,4.1,.,.
